In all, about 1,600 compounds were measured (“Hit score”: median about 0.13, highest 2% from about 0.46 on). Shown is part of a subset that was picked to be rich in the highest values. *1 amine or outer side, *2 acyl side, *3 side chain or, on linkers, in order; H or OH if unused. Where a SMILES comes first, the peptide text is derived from it. Bridges are numbered along the chain shown (N, C = ends). [ ]: non-standard residue; d: D form. The star is where a group is joined. pTerphenylCO(4''-OnC5H11) = CCCCCOc1ccc(-c2ccc(-c3ccc(C(=O)*)cc3)cc2)cc1; Orn(4R-OH,5R-OH) = O=C([C@H](C[C@@H](O)[C@@H](O)N[*:3])N[*:1])[*:2]; hTyr(3S-OH,4S-OH) = N[C@H](C(=O)O)[C@H](O)[C@@H](O)c1ccc(O)cc1; Pro(3S-OH,4S-Me) = C[C@H]1CN[C@H](C(=O)O)[C@H]1O; Hyp = O=C(O)[C@@H]1C[C@@H](O)CN1
tested on: SARS-CoV-2; assay: Antiviral activity against SARS-CoV-2 (USA-WA1/2020 strain) measured by imaging in HRCE cells at MOI 0.4 after 96 hrs (reported as hit score from 0-1 for on-disease vs off-disease activity: scores >0.6 considered hits); format: functional, Homo sapiens

SMILES	Hit score
C=CCOc1ccccc1OCC(O)CNC(C)C (centres undefined) [OXPRENOLOL]	0.08363
Cc1c(Cl)c(C)[n+]([O-])c(Cl)c1-c1noc(-c2cc(O)c(O)c([N+](=O)[O-])c2)n1 [OPICAPONE]	-0.07412
O=C(CNc1cccc(Cl)c1)NC1CCCN(c2ncnc3[nH]ccc23)C1 (centres undefined)	0.1071
CCC(=O)NC[C@@H]1C[C@H]1c1cccc2c1CCO2 [TASIMELTEON]	0.1536
O=C(O)c1ccc(NC(=O)[C@H](Cc2ccc(O)cc2)NC(=O)c2ccccc2)cc1 [BENTIROMIDE]	0.2686
Cc1ccc(NC(=O)C2(c3ccc4c(c3)OC(F)(F)O4)CC2)nc1-c1cccc(C(=O)O)c1 [LUMACAFTOR]	0.04797
Sc1ncnc2nc[nH]c12 [MERCAPTOPURINE ANHYDROUS]	0.2212
CC(=O)[C@@]1(O)CC[C@H]2[C@@H]3C[C@H](C)C4=CC(=O)CC[C@]4(C)[C@H]3CC[C@@]21C	0.2069
CO[C@]12C[C@@H](COC(=O)c3cncc(Br)c3)CN(C)[C@@H]1Cc1cn(C)c3cccc2c13 [NICERGOLINE]	0.1321
COc1cc([C@@H]2c3cc4c(cc3[C@@H](O[C@@H]3O[C@@H]5CO[C@@H](C)O[C@H]5[C@H](O)[C@H]3O)[C@H]3COC(=O)[C@H]23)OCO4)cc(OC)c1OP(=O)(O)O [ETOPOSIDE PHOSPHATE]	0.05858
CO[C@H]1C(=O)[C@]2(C)[C@@H](OC)C[C@H]3OC[C@@]3(OC(C)=O)[C@H]2[C@H](OC(=O)c2ccccc2)[C@]2(O)C[C@H](OC(=O)[C@H](O)[C@@H](NC(=O)OC(C)(C)C)c3ccccc3)C(C)=C1C2(C)C [CABAZITAXEL]	-0.8282
CC[C@@H]1/C=C(\C)C[C@H](C)C[C@H](OC)[C@H]2O[C@@](O)(C(=O)C(=O)N3CCCC[C@H]3C(=O)O[C@H](/C(C)=C/[C@@H]3CC[C@H](Cl)[C@H](OC)C3)[C@H](C)[C@@H](O)CC1=O)[C@H](C)C[C@@H]2OC [PIMECROLIMUS]	0.2951
CC(=O)c1c(C)c2cnc(Nc3ccc(N4CCNCC4)cn3)nc2n(C2CCCC2)c1=O [PALBOCICLIB]	0.007482
O=C(O[C@H]1C[C@H]2CC[C@@H](C1)[N+]21CCCC1)C(O)(c1ccccc1)c1ccccc1 [TROSPIUM]	0.08693
CCCCCOc1ccc(-c2ccc(-c3ccc(C(=O)N[C@H]4C[C@@H](O)[C@@H](O)NC(=O)[C@@H]5[C@@H](O)[C@@H](C)CN5C(=O)[C@H]([C@@H](C)O)NC(=O)[C@H]([C@H](O)[C@@H](O)c5ccc(O)cc5)NC(=O)[C@@H]5C[C@@H](O)CN5C(=O)[C@H]([C@@H](C)O)NC4=O)cc3)cc2)cc1 [ANIDULAFUNGIN] ({pTerphenylCO(4''-OnC5H11)}-[Orn(4R-OH,5R-OH)]T[Hyp][hTyr(3S-OH,4S-OH)]T[Pro(3S-OH,4S-Me)]; lactam 1-C)	0.1907
CC(C)NCC(O)COc1ccc(CCOCC2CC2)cc1 (centres undefined) [BETAXOLOL]	0.2742
C=C1/C(=C\C=C2/CCC[C@]3(C)[C@@H]([C@H](C)/C=C/[C@@H](O)C4CC4)CC[C@@H]23)C[C@@H](O)C[C@@H]1O [CALCIPOTRIENE]	0.6212

SMILES	Hit score
C[C@H]1C[C@@H]2[C@H]([C@@H](O)C[C@@]3(C)[C@H]2CC[C@]3(O)C(=O)CO)[C@@]2(C)C=CC(=O)C=C12 [METHYLPREDNISOLONE]	0.1629
Cc1ccc(NC(=O)c2ccc(CN3CCN(C)CC3)cc2)cc1Nc1nccc(-c2cccnc2)n1 [IMATINIB]	0.06765
CCOC(=O)[C@H]1O[C@@H]1C(=O)N[C@@H](CC(C)C)C(=O)NCCC(C)C [ALOXISTATIN]	0.7896
CC(C)(C)NCC(O)COc1cc(Cl)ccc1Cl (stereo not drawn) [CLORANOLOL]	0.4962
COc1cc(N2CCC(N3CCN(C)CC3)CC2)ccc1Nc1ncc(Cl)c(Nc2ccccc2P(C)(C)=O)n1 [BRIGATINIB]	0.1463
CO[C@H]1C[C@@H]2CC[C@@H](C)[C@@](O)(O2)C(=O)C(=O)N2CCCC[C@H]2C(=O)O[C@H]([C@H](C)C[C@@H]2CC[C@@H](OCCO)[C@H](OC)C2)CC(=O)[C@H](C)/C=C(\C)[C@@H](O)[C@@H](OC)C(=O)[C@H](C)C[C@H](C)/C=C/C=C/C=C/1C [EVEROLIMUS]	0.4984
CC(C)NCC(O)COc1cccc2[nH]ccc12 (centres undefined) [PINDOLOL]	0.3758
O=C(O)c1cc2ccccc2c(Cc2c(O)c(C(=O)O)cc3ccccc23)c1O [PAMOIC ACID]	0.0734
CCCN[C@@H]1CCc2nc(N)sc2C1 [DEXPRAMIPEXOLE]	0.07275
C[C@]12C=CC(=O)N[C@@H]1CC[C@@H]1[C@@H]2CC[C@]2(C)[C@@H](C(=O)Nc3cc(C(F)(F)F)ccc3C(F)(F)F)CC[C@@H]12 [DUTASTERIDE]	0.3162
N=C(NCCCCCCNC(=N)NC(=N)Nc1ccc(Cl)cc1)NC(=N)Nc1ccc(Cl)cc1 [CHLORHEXIDINE]	0.08739
C[C@@H](O)[C@H]1C(=O)N2C(C(=O)O)=C([C@H]3CCCO3)S[C@H]12 [FAROPENEM]	0.1823
COC(=O)OCOc1c2n(ccc1=O)N([C@@H]1c3ccccc3SCc3c1ccc(F)c3F)[C@@H]1COCCN1C2=O [BALOXAVIR MARBOXIL]	5.7e-05
COc1ccc(CCNCC(O)COc2cccc(C)c2)cc1OC (centres undefined) [BEVANTOLOL]	0.3675
O=C1NC(c2ccccc2)(c2ccccc2)C(=O)N1COP(=O)(O)O [FOSPHENYTOIN]	-0.01075
C/C=C/C[C@@H](C)[C@@H](O)[C@H]1C(=O)N[C@@H](CC)C(=O)N(C)CC(=O)N(C)[C@@H](CC(C)C)C(=O)N[C@@H](C(C)C)C(=O)N(C)[C@@H](CC(C)C)C(=O)N[C@@H](C)C(=O)N[C@H](C)C(=O)N(C)[C@@H](CC(C)C)C(=O)N(C)[C@@H](CC(C)C)C(=O)N(C)[C@@H](C(C)C)C(=O)N1C [CYCLOSPORINE]	0.07198
CC(C)OC(=O)CCC/C=C\C[C@@H]1[C@@H](CC[C@@H](O)CCc2ccccc2)[C@H](O)C[C@@H]1O [LATANOPROST]	0.04489

From ChEMBL document CHEMBL4303122, “Identification of potential treatments for COVID-19 through artificial intelligence-enabled phenomic analysis of human cells infected with SARS-CoV-2” (2020)
